Where “and” joins values, the source holds several entries; their conditions need not be identical. Equal values may be shown once. The source holds several records for some structures; these can differ, active in one and inactive in another. Calls of active or inactive are those of the source. How the source made its calls: active means hit-call score of the fitted dose curve at least 0.9, where 1 is the maximum; inactive means score below 0.9.
Test: BSK_3C_SRB: Viability Assessment in the BioMAP Diversity Plus: 3C Assay (AID 2283023);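 further: fitted both ways against DMSO so a hit may be signal rise or drop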
Details: primary human endothelial cells (HUVEC)
Method: BSK_3C is a cell-based, multiplexed-readout assay that uses umbilical vein endothelium, a human vascular primary cell, with measurements taken at 24 hours after chemical dosing in a 96-well plate.BSK_3C_SRB is an assay component measured in the BSK_3C assay. It measures 0.1% sulforhodamine related to cell death using Sulforhodamine staining technology.Data from the assay component BSK_3C_SRB was analyzed into 1 assay endpoint. This assay endpoint, BSK_3C_SRB, was analyzed with bidirectional fitting relative to DMSO as the negative control and baseline of activity. Using a type of viability reporter, gain or loss-of-signal activity can be used to understand changes in the signaling. Furthermore, this assay endpoint can be referred to as a primary readout, because this assay has produced multiple assay endpoints where this one serves a signaling function. To generalize the intended target to other relatable targets, this assay endpoint is annotated to the cell morphology intended target family, where the subfamily is cell conformation.
The levels of cell surface (or secreted, indicated by the prefix "s") biomarker endpoints were measured by ELISA. Overt cytotoxicity to cells in confluent adherent cultures (all systems other than the BT system) was assessed by measuring total protein levels using sulforhodamine B (SRB) staining in parallel cultures at the time of biomarker measurements, indicated as SRB endpoints. For proliferation assays for adherent cell types, individual cell types are cultured at sub-confluence and relative cell numbers quantified by SRB staining at time points optimized for each system (48 h: 3C and CASM3C systems; 72 h: BT and HDF3CGF systems; 96 h: SAg system). SRB was performed by staining cells with 0.1% SRB after fixation with 10% TCA and reading wells at 560 nm.Viability and proliferation of PBMC (T cells) was quantified by Alamar Blue reduction for the SAg and BT systems. For PBMC viability (referred to as PBMC Cytotoxicity within the assay endpoint names), cells were plated (75,000/well in a 96-well plate) and then chemical samples added for 1 h before addition of activators, SEB and TSST-1 (20 ng/mL final concentration each). Cells were incubated for 90 h. Then, Alamar Blue (20 uL/well) (Invitrogen, Cat DAL1100) was added for 6 h, and the plates were read with a fluorescence microplate reader at 546/580 nm (excitation/emission). For PBMC proliferation, cells were plated and activated as above but incubated for only 16 h prior to addition of Alamar Blue. Plates were read after 6 h.

Row | SMILES | outcome | AC50
1 | O=c1[nH]c(Cl)c(Cl)cc1Cl | inactive | 
2 | O=P1(NCCCl)OCCCN1CCCl (centres undefined) | inactive | 
3 | CCC(C)c1cc([N+](=O)[O-])cc([N+](=O)[O-])c1OC(=O)C=C(C)C (centres undefined) |  | 12.9 µM (active)
4 | COC(C)(C)CCC[C@H](C)C/C=C/C(C)=C/C(=O)OC(C)C |  | 31.1 µM (active)
5 | Oc1cc(Cl)ccc1Cl | inactive | 
6 | Nc1ccc(-c2ccc(N)c(N)c2)cc1N | inactive | 
7 | Clc1ccc(-c2ccccc2)cc1 |  | 30.9 µM (active)
8 | CC(C)(c1cc(Cl)c(O)c(Cl)c1)c1cc(Cl)c(O)c(Cl)c1 |  | 9.54 µM (active)
9 | C=CCN(CC=C)C(=O)C(Cl)Cl | inactive | 
10 | [Cd+2].[Cl-].[Cl-] | inactive | 
11 | N#CCCCCC#N | inactive | 
12 | CC(C)(C)C(=O)CCl | inactive | 
13 | CNC(=O)Oc1cc(C)c(SC)c(C)c1 |  | 20 µM (active)
14 | O=C1C=CC(=O)C=C1 | inactive | 28 µM (active)
15 | COc1ccc(CO)cc1 | inactive | 
16 | COCC(=O)N(c1c(C)cccc1C)N1CCOC1=O | inactive | 
17 | Cc1ccc(OP(=O)(Oc2ccc(C)cc2)Oc2ccc(C)cc2)cc1 (tested in a mixture with another compound) |  | 9.68 µM (active)
18 | CCCC[N+](CCCC)(CCCC)CCCC | inactive | 
19 | O=c1c2ccccc2c(=O)c2c1cc(Cl)c1[nH]c3c([nH]c12)c(Cl)cc1c(=O)c2ccccc2c(=O)c13 | inactive | 

Row | SMILES | outcome | AC50
20 | C=CC(=O)OCC(CC)CCCC (centres undefined) | inactive | 
21 | CC(C)COP(=O)(OCC(C)C)OCC(C)C | inactive | 
22 | CC(C)CCCCCCCOC(=O)c1ccccc1C(=O)OCCCCCCCC(C)C | inactive | 
23 | CCCOC(=O)c1ccccc1C(=O)OCCC | inactive | 
24 | CC(=O)/C=C/c1ccccc1 | inactive | 
25 | Oc1ccc(C2(c3ccc(O)cc3)c3ccccc3-c3ccccc32)cc1 |  | 6.97 µM (active) and 8.38 µM (active)
26 | O=C1C(Cl)=C(Cl)C(=O)C(Cl)=C1Cl |  | 4.97 µM (active)
27 | CC(C)(C)C(O)C(Oc1ccc(-c2ccccc2)cc1)n1cncn1 (centres undefined) |  | 31.7 µM (active)
28 | O=S(=O)(c1ccccc1)c1ccccc1 | inactive | 
29 | O=[N+]([O-])O | inactive | 
30 | O=C(CCl)c1ccccc1 |  | 20 µM (active)
31 | CC1(C)[C@H](C(=O)O[C@H](C#N)c2cccc(Oc3ccccc3)c2)[C@@H]1C=C(Br)Br | inactive | 
32 | O=[N+]([O-])C=Cc1ccccc1 |  | 9.73 µM (active)
33 | CCCCCCCCCCCC#N |  | 34.1 µM (active)
34 | CCc1cc(C)cc(CC)c1-c1c(OC(=O)C(C)(C)C)n2n(c1=O)CCOCC2 | inactive | 
35 | c1ccc(Nc2ccc3ccccc3c2)cc1 |  | 30.2 µM (active)
36 | O=[N+]([O-])c1ccc(Cl)cc1 | inactive | 
37 | CC(C)CCCCCCCOP(=O)(Oc1ccccc1)Oc1ccccc1 |  | 9.85 µM (active)
38 | O=C(O)CCCc1ccc(N(CCCl)CCCl)cc1 |  | 20 µM (active)
